A selection: hits, their analogues and other compounds. The true share with any hit is near 11%.
IMPase Li inh: IMPase inhibition in cells with lithium potentiation | CHO-M1 cells, IP1 TR-FRET (IP-One), carbachol + lithium | hit rate 0.35% among 210,000 | Potency, µM (titrated, usually from 59.4 µM), inactives show at the highest dose activity, negative = IMPase inhibition, hits mostly inhibitors; active means well fitted curve in the direction sought with a large enough effect; inconclusive means small, poorly fitted or top-dose-only effect, or another doubt; inactive means no such curve, though single readings can be large; an effect the other way counts as inactive or inconclusive;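 further: IP1 builds up when IMPase is blocked and the TR-FRET signal falls; potency means the concentration at half of the fitted maximal effect; plate controls were basal vehicle for no effect and high inhibitor control for full effect; nearly all actives have a fitted effect of over 50% in size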
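Readout is a homogeneous TR-FRET IP1 immunoassay (Ex 320, Em 665 and 620), where raised cytosolic IP1 lowers signal. Cells were CHO-M1 treated 30 min at 37C with test compounds plus a little lithium; AC50 values came from Hill-equation fitting.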
ALDH1A1 inh: blocks purified human ALDH1A1 activity. P00352. Purified ALDH1A1, NADH fluorescence, propionaldehyde substrate. Potency, µM (doses to about 75.3 µM), for the others: top-dose activity, negative = inhibition, usual class: inhibitors. hit rate 7.3% among 220,000;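 further: potency means the concentration at half of the fitted maximal effect; plate controls were no enzyme wells and a reference inhibitor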
12-hLO inh: inhibitors of human 12-lipoxygenase (ALOX12). P18054. purified 12-hLO, xylenol orange hydroperoxide absorbance. Potency, µM (top dose mostly 57.1 µM), without a hit: top-dose activity change, negative = inhibition, usual class: inhibitors. hit rate 0.12% among 150,000; active means well fitted curve in the direction sought with a large enough effect; inconclusive means small, poorly fitted or top-dose-only effect, or another doubt; inactive means no such curve, though single readings can be large; an effect the other way counts as inactive or inconclusive; further: potency means the concentration at half of the fitted maximal effect; nearly all actives have a fitted effect of over 55% in size
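Lipoxygenase turnover measured by absorbance at 573 and 405 nm after Fe-XO development. Human 12hLO 150 nM, arachidonate 40 uM, pH 7.0 Hepes buffer with detergent; 15 min compound preincubation, 30 min reaction.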
PNC inhibitor: blocks assembly of the perinucleolar compartment; PC3M PTB-GFP, PNC prevalence imaging, 16 h; stronger effect = lower value; activity change (PNC), negative = inhibition, % at 10 µM; hit rate 3.1% among 140,000; AID 2417;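 active means readout at or below -70, meaning at least 70% loss of cells showing the perinucleolar compartment, a nuclear body marking cancer cells; inconclusive means readout between -30 and a set limit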;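 further: plate controls were DMSO wells for no effect and camptothecin positive control wells for full effect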
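Compounds are pinned in duplicate onto adhered PC3M cells stably expressing GFP-tagged PTB and incubated 16 h at 37 C. Cells are then fixed, nuclei stained with Hoechst, and PNC-positive cells counted.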
HPGD inh: blocks human HPGD enzyme activity; purified HPGD, NADH fluorescence kinetic, PGE2 substrate; P15428; Potency, µM, without a hit: at the highest dose activity change, negative = inhibition, actives largely listed as inhibitors; hit rate 4.3% among 150,000; further: potency means the concentration at half of the fitted maximal effect
Target sequence (P15428 whole entry, looked up): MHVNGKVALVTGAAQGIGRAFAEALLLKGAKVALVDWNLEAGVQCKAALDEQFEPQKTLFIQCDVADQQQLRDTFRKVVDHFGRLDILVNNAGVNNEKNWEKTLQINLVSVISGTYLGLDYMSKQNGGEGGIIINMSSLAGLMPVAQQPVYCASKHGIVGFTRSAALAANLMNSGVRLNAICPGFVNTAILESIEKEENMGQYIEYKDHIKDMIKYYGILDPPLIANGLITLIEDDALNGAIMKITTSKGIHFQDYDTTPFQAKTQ
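NADH formation kinetics: reaction with 30 uM PGE2 and 1 mM NAD+ (final), 20 nM enzyme, Tris-HCl pH 8 with Tween 20, after 15 min compound preincubation at room temperature. Fluorescence change, last versus first of five reads.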
IMPase inh: IMPase inhibition in cells; P97697; CHO-M1 cells, IP1 accumulation, HTRF TR-FRET ratio; inhibition (IP1 accumulation), % at 46.1 µM; 120,000 tested, under 10 active; active means well fitted curve in the direction sought with a large enough effect in the signal ratio, not every such curve was filed as active; inconclusive means small, poorly fitted or top-dose-only effect, or a change in a side signal; inactive means no such curve, though single readings can be large or run the other way; the % refers to the signal ratio;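 further: cells stimulated with carbachol in lithium chloride buffer; plate controls were DMSO basal wells for no effect and reference inhibitor wells for full effect; higher means more IMPase inhibition seen as more IP1 and lower FRET ratio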
Target sequence (P97697 whole entry, looked up): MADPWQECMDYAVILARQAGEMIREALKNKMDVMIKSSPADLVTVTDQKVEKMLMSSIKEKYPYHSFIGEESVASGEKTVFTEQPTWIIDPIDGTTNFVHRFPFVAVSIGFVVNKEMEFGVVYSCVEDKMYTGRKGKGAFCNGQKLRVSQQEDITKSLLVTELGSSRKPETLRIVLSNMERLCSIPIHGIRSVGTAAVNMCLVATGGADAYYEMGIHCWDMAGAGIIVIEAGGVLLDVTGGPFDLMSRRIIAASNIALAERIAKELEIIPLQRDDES
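Elevated IP1 in lysates lowers TR-FRET signal (665/620 ratio and 620 channel reported). Cells were CHO-M1, given carbachol (50 uM as added) plus 50mM LiCl, pH 7.4, 30 min, 37C; compounds titrated up to 46 uM; AC50 by Hill equation.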
Numbers without * were called inactive; u = inconclusive; x = no result shown; [ ] = dose if it differs, or a comment. Unless noted, the call rests on the fitted dose curve; in most records, active means well fitted inhibition curve with a large enough effect (not every such curve was filed as active); inconclusive means small, poorly fitted or top-dose-only effect, or another doubt; inactive means no such curve, though single readings can be large or run the other way. Unless noted, on the % scale 0 is the no-effect control and ±100 the full control effect.

SMILES | IMPase Li inh | ALDH1A1 inh | 12-hLO inh | PNC inhibitor | HPGD inh | IMPase inh
O=C1NC(c2ccccc2)=NC1(NS(=O)(=O)c1ccc(Cl)cc1)C(F)(F)F (stereo not drawn) | 8% | -2% | -2% | -20 | 0% | x
O=c1[nH]c(-c2ccccc2F)nc2c1sc(=S)n2Cc1ccccc1 | 2% | 13% | -5% | 12 | 10µM* | -2
Cc1ccn2cc(C34CC5CC(CC(C5)C3)C4)nc2c1 | 27% | -8% | x | x | x | x
CN(c1ccc(OCc2nnc(-c3ccccc3)o2)cc1)S(=O)(=O)c1ccccc1 | 28%[38.3 µM] | 5% | 0% | u | 7.9µM* | 12
Cc1ccc2oc(-c3ccc(NC(=O)CCC(=O)O)cc3)nc2c1 | x | x | x | x | x | -5
O=C(c1cccs1)N1CCC(c2nc3c(nnn3Cc3ccccc3)c(=O)[nH]2)CC1 | x | u | -1% | 16 | x | 3
CC1CCC(C(C)C)C(OC(=O)COC(=O)c2ccc(=O)[nH]c2)C1 (stereo not drawn) | 2%[38.3 µM] | 5% | -7% | u | -11% | u
CCCCCC(=O)CC[C@@H]1[C@@H](C/C=C\CCCC(=O)O)[C@@H](O)C[C@H]1O | 6% | -2% | 1% | x | -6% | x
O=C(NCCc1c[nH]c2ccccc12)C(=O)NCC1OCCCN1S(=O)(=O)c1cccs1 (stereo not drawn) | 6% | 25µM* | x | x | x | x
CC1=C(C(=O)OCc2ccc(C)cc2)C(c2ccccc2C(F)(F)F)CC(=O)N1 (stereo not drawn) | x | x | x | x | x | -29
COc1ccc(C(=O)Nc2cccc(C)c2)cc1S(=O)(=O)N1CCOCC1 | 35%[38.3 µM] | -60% | -4% | -21 | -11% | -4
O=C(CSC1=NCCS1)N1CCCCCC1 | -2%[38.3 µM] | 5% | -3% | -16 | 28µM* | -6
Cc1ccc(NC(=O)Cn2cnc3sc(C(=O)O)c(C)c3c2=O)cc1Cl | x | x | x | x | x | -4
CCN1C(=O)[C@H]2[C@H]3[C@H](O)[C@H](O)C/C(=N/NC(=O)OCc4ccccc4)[C@@H]3CC[C@@H]2C1=O | x | 14%[13.5 µM] | x | x | x | x
COc1ccc(C(=O)N2CCC[C@@]3(CCN(Cc4cc(C(F)(F)F)cc(C(F)(F)F)c4)C3)C2)cc1 | 14% | 7% | 0% | x | -4% | x
CC(C)CC(=O)Nc1ccc(-c2cn3ccsc3n2)cc1 | 30%[38.3 µM] | 0% | 2% | u | 25µM* | 5
Oc1ccc(Br)cc1-c1cc(-c2ccccc2)n[nH]1 | 18% | 4% | -13% | 41 | 25µM* | 9
CNC(=S)N/N=C/c1cn(Cc2ccc(F)cc2)c2ccccc12 | 16% | 28µM* | u | u | -15% | x
Cc1cc(Cl)cc(Cl)c1OCC(=O)NCc1ccco1 | -6%[38.3 µM] | u | u | 26 | 25µM* | 1
Cc1c(NC(=O)c2ccc(-c3ccc(F)cc3)o2)cccc1-c1nc2ncccc2o1 | x | x | x | x | x | -15
O=C1CC(N2CCC(O)CC2)C(=O)N1c1ccc(Br)cc1 (stereo not drawn) | -9%[38.3 µM] | 22µM* | -17% | 11 | -9% | -3
COc1ccccc1Oc1ccc(N/C=C/C(=O)C(C)(C)C)cc1 | 20% | -15% | x | x | x | x
CCN(CC)C(=S)SCC(=O)c1ccc(F)cc1 | 1%[38.3 µM] | u | -2% | 93 | -8% | -6
O=C(C1CC1)N1CCN(C(c2ccccc2)c2ccccc2)CC1 | 42%[38.3 µM] | 1.1µM* | 7% | 10 | -6% | 7
COc1ccc(/C(O)=C2\C(=O)C(=O)N(c3cc(C)on3)C2c2ccccc2OC)cc1C (stereo not drawn) | x | -28% | -1% | 6 | x | -19
SMILES | IMPase Li inh | ALDH1A1 inh | 12-hLO inh | PNC inhibitor | HPGD inh | IMPase inh
COc1ccc(-n2c(=O)cc(N3CCN(c4ccccc4F)CC3)[nH]c2=O)cc1 | 13%[38.3 µM] | 4µM* | -2% | u | 2% | -2
CCOc1ccc(C(=O)C2CCN(CC(=O)Nc3ccccc3N3CCOCC3)CC2)cc1 | 6%[38.3 µM] | 25µM* | -1% | 26 | -25% | 15
CCn1cc(C(=O)NCCOC)c(=O)c2ccc(C)nc21 | 6%[38.3 µM] | 11µM* | 9% | -3 | -27% | -11
CCCc1cc(C(=O)Nc2cccc(Cl)c2)no1 | 26%[38.3 µM] | 11% | 1% | -26 | -18% | u
O=C1c2ccccc2CN1CCSC(=S)N1CCOCC1 | -2% | u | -1% | 41 | 28µM* | x
O=c1c(-c2ccccc2)n[nH]c2ccccc12 | x | u | -5% | 10 | x | 5
Cn1nc(-c2ccc3c(c2)OCCO3)c2ccccc2c1=O | 10% | -8% | x | x | x | x

High-throughput results from PubChem.
